Reference: PubChem BioAssay (NCI)
This is part of a sample that, as a whole, favours compounds with a hit. Of some 83,000 tested, about 20% had one in any assay.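 Activity criterion: percent growth below 10, measured after cells in 96-well plates were exposed to a single compound concentration for 48 hours.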 The source made the active and inactive calls.

System: SF-268 CNS
Assay: NCI-60 one-dose screen, 48 h (100 = growth as untreated, 0 = no growth, -100 = all killed)
Details: 10 µM unless noted

Q: For `Cn1c2ccccc2c2c3c(c4c5cc(Br)ccc5n(C)c4c21)C(=O)N(O)C3=O`, which growth is on record?
A: -0.663% (active)

Q: How did the growth turn out when `c1ccc2cc(Cn3cc(CSc4nc5ccccc5s4)nn3)ccc2c1` was run?
A: 95.8% (inactive)

Q: For `COCCn1cc(-c2nc(-c3cc4cccnc4n3C)cs2)c2ccccc21`, which growth is on record?
A: 58.9% (inactive)

Q: For `COc1ccc(C2[C@@H](Cl)C(=O)N2c2cc(OC)c(OC)c(OC)c2)cc1Cl` (stereo partly specified), which growth is on record?
A: 26.1% (inactive)

Q: `N#Cc1nn(-c2cc(=O)[nH]c3ccc(Br)cc23)c(N)c1C#N` was tested. Which growth did it give?
A: 108% (inactive)

Q: With `CC1=C2CC/C(C)=C/CC[C@]3(C)O[C@H]3CC/C(C)=C/[C@H]2OC1` as the compound, how does the growth read?
A: 105% (inactive)

Q: With `CN(C)CCCn1c2c(c3cnccc3c1=O)C(=O)c1ccccc1-2` as the compound, how does the growth read?
A: -3.3% (active)

Q: `CN1CCOCCN(C)Cc2ccc3ccc(cc3c2)CN(C)CCOCCN(C)Cc2ccc3ccc(cc3c2)C1` was tested. Which growth did it give?
A: 84.9% (inactive)

Q: With `COc1ccc2c(O)c(/C=C3\N=Nc4ncccc43)oc2c1C[C@@H]1CCNC[C@H]1F` as the compound, how does the growth read?
A: -31.1% (active)

Q: For `COc1cc(/C=C2\C(=O)N(CCCOc3cc(O)c4c(=O)cc(-c5ccccc5)oc4c3)c3ccccc32)cc(OC)c1O`, which growth is on record?
A: 78.5% (inactive)

Q: For `Cc1ccc(S(=O)(=O)c2nc(-c3ccccc3)oc2SCC(N)=O)cc1`, which growth is on record?
A: 90% (inactive)

Q: `C=CN(C(=O)N1CCN(c2cc3c(cc2F)c(=O)c(C(=O)O)cn3C2CC2)CC1)c1nc(-c2ccccc2)cs1` was tested. Which growth did it give?
A: 99.4% (inactive)

Q: With `Cc1ccc(NC(=O)c2sc3nc(C)c(C(O)c4ccccc4)cc3c2N)cc1` (stereo unspecified) as the compound, how does the growth read?
A: 49.5% (inactive)

Q: With `Nc1c(Br)cc2c(c1Br)Cc1cc([N+](=O)[O-])ccc1-2` as the compound, how does the growth read?
A: 103% (inactive)

Q: For `Cn1cc(-c2nc3c(F)cc4[nH]ncc4c3c3c2CCCC3)c(C(F)(F)F)n1`, which growth is on record?
A: 47.7% (inactive)

Q: With `CCCCCc1ccc(S(=O)(=O)Nc2ccc3nc(N)oc3c2)cc1` as the compound, how does the growth read?
A: 51.1% (inactive)

Q: Which growth does the source give for `Nc1ncnc2c1N=C(c1ccc(F)cc1)CC(c1cccc(Nc3ccnc4cc(Cl)ccc34)c1)N2` (stereo unspecified) here?
A: 62% (inactive)

Q: For `CCOC(=O)c1[nH]cc2c1CCc1sc(Nc3ccccn3)nc1-2`, which growth is on record?
A: 89.4% (inactive)

Q: With `C=C(C)[C@@H]1CC[C@]2(CO)CC[C@]3(C)[C@H](CC[C@@H]4[C@@](C)(CCCN)[C@H](C(=C)C)CC[C@]43C)[C@@H]12` as the compound, how does the growth read?
A: -41.9% (active)

Q: How did the growth turn out when `CCN1C(=O)N(c2ccccc2)C2NC(=S)N(/N=C/C=C/c3ccccc3OC)C21` (stereo unspecified) was run?
A: 47.3% (inactive)

Q: Which growth does the source give for `CN1c2ccccc2S(=O)(=O)n2c(SCC(=O)Nc3nc4ccc(F)cc4s3)nnc21` here?
A: 105% (inactive)

Q: How did the growth turn out when `Clc1ccc(Nc2nnc(CNc3ccccc3)c3ccccc23)cc1` was run?
A: 20.9% (inactive)

Q: With `N#C/C(=C\c1ccc(-c2cccc(Cl)c2)o1)C(=O)Nc1ncc(Cc2ccc(Cl)cc2)s1` as the compound, how does the growth read?
A: 72% (inactive)

Q: Which growth does the source give for `CN(C)CCC(CCN(C)C)(C(=O)O)c1ccccc1` here?
A: 107% (inactive)

Q: `CC1(C)CC[C@]23CC[C@]4(C)[C@H](CC[C@@H]5[C@@]6(C)C/C(=C/O)C(=O)C(C)(C)[C@@H]6CC[C@]54C)[C@H]2[C@H]1OC3` was tested. Which growth did it give?
A: 108% (inactive)

Q: For `CN(C)C1CN(C(=O)c2cc(-c3ccc4ncnc(N5CCc6cc(F)c(Cl)cc65)c4c3)cnc2N)C1`, which growth is on record?
A: 18.4% (inactive)

Q: Which growth does the source give for `Cc1[nH]n(-c2cccc(Cl)c2)c(=O)c1/C=C1\C=c2ccccc2=CC1=O` here?
A: 47.2% (inactive)

Q: With `COCCn1cc(-c2csc(-c3c[nH]c4ccccc34)n2)c2cccnc21` as the compound, how does the growth read?
A: 50.1% (inactive)

Q: For `COC(=O)c1c2c(c[n+]([O-])c1C)C(=O)C=C(NCc1ccccc1)C2=O`, which growth is on record?
A: -51.6% (active)

Q: With `ClC(Cl)c1nc(-c2ccccc2)n2nc(-c3ccccc3)cc2n1` as the compound, how does the growth read?
A: 11.9% (inactive)

Q: With `CN(C)c1ccc([C@@H](C(=O)Nc2cccc([N+](=O)[O-])c2)N(C(=O)c2cc3ccccc3[nH]2)c2cccc([N+](=O)[O-])c2)cc1` as the compound, how does the growth read?
A: 97.4% (inactive)

Q: Which growth does the source give for `CC(C)(Sc1cc(C(C)(C)C)c(O)c(C(C)(C)C)c1)Sc1cc(C(C)(C)C)c(OC(=O)CCC(=O)O)c(C(C)(C)C)c1` here?
A: 57.3% (inactive)

Q: `COc1cc(C=C2C(=O)NC(=S)NC2=O)cc(CN2CCCC2)c1O` was tested. Which growth did it give?
A: 99.6% (inactive)

Q: With `Cc1cc(C)c2c(c1)N(C)c1ncnc(-n3c(C)nc4cc(C)ccc43)c1CC2C` (stereo unspecified) as the compound, how does the growth read?
A: 45.9% (inactive)

Q: `Brc1ccc(Nc2nc(Nc3cnc4ccccc4c3)c3[nH]cnc3n2)cc1` was tested. Which growth did it give?
A: 76.6% (inactive)

Q: For `COc1cc(C[C@H]2COc3cc(O)cc(O)c3C2=O)ccc1O`, which growth is on record?
A: 47.2% (inactive)
